What was measured:
[1] = biological target: Protein kinase C gamma type (Homo sapiens) (UniProt P05129); settings: at 1 µM;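 also: each value is an averaged percent inhibition of the enzyme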
[2] = biological target: T1, Protein kinase C iota type (Homo sapiens) (UniProt P41743); settings: at 0.1 µM
T1 sequence (whole entry): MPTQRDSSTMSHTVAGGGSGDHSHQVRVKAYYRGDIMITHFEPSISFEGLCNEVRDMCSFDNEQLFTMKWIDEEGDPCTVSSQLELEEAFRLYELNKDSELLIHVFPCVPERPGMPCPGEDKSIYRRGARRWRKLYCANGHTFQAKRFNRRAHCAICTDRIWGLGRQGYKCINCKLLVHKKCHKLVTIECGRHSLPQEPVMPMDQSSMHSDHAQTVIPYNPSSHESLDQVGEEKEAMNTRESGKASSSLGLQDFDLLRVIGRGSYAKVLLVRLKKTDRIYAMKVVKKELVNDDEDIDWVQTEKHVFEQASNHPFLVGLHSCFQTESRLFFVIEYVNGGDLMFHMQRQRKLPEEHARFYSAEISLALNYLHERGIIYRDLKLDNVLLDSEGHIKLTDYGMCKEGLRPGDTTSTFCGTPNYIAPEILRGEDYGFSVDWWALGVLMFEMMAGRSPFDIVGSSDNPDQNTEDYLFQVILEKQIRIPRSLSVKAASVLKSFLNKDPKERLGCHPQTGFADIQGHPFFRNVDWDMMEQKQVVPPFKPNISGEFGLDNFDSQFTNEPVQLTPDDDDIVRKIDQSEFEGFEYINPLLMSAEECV

[3] = biological target: T1, Protein kinase C iota type (Homo sapiens); settings: at 1 µM
[4] = biological target: Protein kinase C theta type (Homo sapiens) (UniProt Q04759); settings: at 0.1 µM
[5] = biological target: Protein kinase C theta type (Homo sapiens) (UniProt Q04759); settings: at 1 µM
[6] = biological target: Protein kinase C beta type (Homo sapiens) (UniProt P05771); settings: at 0.1 µM
[7] = biological target: Protein kinase C beta type (Homo sapiens) (UniProt P05771); settings: at 1 µM
[8] = biological target: T2, Serine/threonine-protein kinase D1 (Homo sapiens) (UniProt Q15139); settings: at 0.1 µM
T2 sequence (whole entry): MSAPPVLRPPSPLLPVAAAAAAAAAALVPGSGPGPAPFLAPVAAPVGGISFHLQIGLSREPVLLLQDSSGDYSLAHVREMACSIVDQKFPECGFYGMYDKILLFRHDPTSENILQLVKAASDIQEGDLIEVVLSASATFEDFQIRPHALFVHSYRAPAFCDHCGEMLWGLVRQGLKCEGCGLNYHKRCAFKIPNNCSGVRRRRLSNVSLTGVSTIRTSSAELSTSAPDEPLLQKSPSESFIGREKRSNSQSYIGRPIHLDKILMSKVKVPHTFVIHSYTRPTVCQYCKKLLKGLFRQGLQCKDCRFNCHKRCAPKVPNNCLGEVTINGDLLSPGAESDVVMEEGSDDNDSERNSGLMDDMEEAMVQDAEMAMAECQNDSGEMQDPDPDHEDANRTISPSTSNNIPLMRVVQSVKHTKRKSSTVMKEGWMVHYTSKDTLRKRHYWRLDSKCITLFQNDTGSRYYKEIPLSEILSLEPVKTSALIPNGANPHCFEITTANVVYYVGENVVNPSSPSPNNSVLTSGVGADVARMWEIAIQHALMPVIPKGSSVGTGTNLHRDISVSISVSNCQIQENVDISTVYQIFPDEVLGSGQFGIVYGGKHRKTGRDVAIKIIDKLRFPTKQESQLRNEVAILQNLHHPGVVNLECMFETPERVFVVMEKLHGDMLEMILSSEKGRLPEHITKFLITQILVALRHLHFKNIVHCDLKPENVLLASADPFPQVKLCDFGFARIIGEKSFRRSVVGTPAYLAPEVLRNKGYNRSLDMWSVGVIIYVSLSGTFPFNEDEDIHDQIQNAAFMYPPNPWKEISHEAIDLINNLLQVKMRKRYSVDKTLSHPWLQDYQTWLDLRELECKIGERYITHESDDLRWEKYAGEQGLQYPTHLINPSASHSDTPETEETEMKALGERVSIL

[9] = biological target: T2, Serine/threonine-protein kinase D1 (Homo sapiens); settings: at 1 µM
[10] = biological target: T3, Serine/threonine-protein kinase D2 (Homo sapiens) (UniProt Q9BZL6); settings: at 0.1 µM
T3 sequence (whole entry): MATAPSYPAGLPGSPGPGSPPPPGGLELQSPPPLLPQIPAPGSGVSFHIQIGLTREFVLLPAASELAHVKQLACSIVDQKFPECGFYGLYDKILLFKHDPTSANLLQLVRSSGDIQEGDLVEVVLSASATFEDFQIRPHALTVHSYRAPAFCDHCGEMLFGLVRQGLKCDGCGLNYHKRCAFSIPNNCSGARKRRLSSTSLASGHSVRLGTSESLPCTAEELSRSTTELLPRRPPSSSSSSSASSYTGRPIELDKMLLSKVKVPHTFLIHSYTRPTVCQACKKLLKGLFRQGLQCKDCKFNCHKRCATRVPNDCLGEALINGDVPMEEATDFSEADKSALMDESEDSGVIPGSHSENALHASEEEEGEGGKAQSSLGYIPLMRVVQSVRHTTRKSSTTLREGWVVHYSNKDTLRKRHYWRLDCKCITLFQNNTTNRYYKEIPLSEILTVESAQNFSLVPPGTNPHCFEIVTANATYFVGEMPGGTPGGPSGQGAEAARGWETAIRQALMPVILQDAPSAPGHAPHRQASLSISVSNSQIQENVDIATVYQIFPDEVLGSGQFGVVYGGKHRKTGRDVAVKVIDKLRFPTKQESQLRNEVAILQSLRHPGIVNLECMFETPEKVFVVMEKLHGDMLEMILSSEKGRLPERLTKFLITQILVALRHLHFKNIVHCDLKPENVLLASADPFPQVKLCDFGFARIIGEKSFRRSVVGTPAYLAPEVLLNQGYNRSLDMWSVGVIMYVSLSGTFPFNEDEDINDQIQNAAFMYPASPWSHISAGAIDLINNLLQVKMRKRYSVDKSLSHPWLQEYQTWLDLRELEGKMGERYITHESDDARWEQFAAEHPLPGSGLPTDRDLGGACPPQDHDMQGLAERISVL

[11] = biological target: T3, Serine/threonine-protein kinase D2 (Homo sapiens); settings: at 1 µM
[12] = biological target: T4, Serine/threonine-protein kinase D3 (Homo sapiens) (UniProt O94806); settings: at 0.1 µM
T4 sequence (whole entry): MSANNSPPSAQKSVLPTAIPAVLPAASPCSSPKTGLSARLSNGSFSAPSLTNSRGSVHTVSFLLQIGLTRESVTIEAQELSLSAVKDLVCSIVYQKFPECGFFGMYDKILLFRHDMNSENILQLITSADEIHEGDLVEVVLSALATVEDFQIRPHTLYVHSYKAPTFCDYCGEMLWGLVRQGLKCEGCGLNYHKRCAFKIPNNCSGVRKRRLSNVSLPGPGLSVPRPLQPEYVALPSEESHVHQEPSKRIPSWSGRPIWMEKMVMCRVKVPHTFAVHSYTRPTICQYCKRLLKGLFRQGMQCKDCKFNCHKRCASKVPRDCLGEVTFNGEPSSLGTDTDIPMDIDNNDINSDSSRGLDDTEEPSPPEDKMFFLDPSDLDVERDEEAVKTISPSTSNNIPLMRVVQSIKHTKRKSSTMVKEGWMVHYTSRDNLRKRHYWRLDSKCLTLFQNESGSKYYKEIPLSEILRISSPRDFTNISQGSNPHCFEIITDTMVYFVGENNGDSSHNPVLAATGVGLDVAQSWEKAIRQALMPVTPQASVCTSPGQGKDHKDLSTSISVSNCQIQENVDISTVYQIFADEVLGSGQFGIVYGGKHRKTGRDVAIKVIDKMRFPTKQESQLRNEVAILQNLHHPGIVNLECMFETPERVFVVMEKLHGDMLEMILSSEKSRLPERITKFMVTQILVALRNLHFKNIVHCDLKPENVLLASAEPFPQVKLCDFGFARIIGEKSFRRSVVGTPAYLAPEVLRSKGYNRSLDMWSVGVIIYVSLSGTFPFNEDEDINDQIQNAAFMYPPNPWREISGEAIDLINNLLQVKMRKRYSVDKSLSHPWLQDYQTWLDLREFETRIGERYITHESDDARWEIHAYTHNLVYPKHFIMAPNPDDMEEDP

[13] = biological target: T4, Serine/threonine-protein kinase D3 (Homo sapiens); settings: at 1 µM
[14] = biological target: T5, cGMP-dependent protein kinase 1 (Homo sapiens) (UniProt Q13976); settings: at 0.1 µM
T5 sequence (whole entry): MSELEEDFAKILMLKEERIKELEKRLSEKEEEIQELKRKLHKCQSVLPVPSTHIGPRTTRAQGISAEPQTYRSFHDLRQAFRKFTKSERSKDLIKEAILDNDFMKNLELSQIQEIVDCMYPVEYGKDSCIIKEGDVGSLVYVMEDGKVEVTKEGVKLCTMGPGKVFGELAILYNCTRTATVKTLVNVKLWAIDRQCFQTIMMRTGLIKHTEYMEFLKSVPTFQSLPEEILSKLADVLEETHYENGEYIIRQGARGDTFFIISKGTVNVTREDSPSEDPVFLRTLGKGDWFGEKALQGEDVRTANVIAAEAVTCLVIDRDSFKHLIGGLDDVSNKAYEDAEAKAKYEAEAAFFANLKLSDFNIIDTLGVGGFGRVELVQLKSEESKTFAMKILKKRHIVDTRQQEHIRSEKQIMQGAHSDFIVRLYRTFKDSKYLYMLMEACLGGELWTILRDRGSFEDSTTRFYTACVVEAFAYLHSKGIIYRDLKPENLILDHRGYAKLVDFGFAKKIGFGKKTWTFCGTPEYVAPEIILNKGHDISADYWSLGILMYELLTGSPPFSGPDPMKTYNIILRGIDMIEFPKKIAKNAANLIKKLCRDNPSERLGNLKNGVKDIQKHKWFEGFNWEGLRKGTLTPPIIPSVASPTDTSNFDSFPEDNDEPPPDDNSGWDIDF

[15] = biological target: T5, cGMP-dependent protein kinase 1 (Homo sapiens); settings: at 1 µM
[16] = biological target: T6, cGMP-dependent protein kinase 2 (Homo sapiens) (UniProt Q13237); settings: at 0.1 µM
T6 sequence (whole entry): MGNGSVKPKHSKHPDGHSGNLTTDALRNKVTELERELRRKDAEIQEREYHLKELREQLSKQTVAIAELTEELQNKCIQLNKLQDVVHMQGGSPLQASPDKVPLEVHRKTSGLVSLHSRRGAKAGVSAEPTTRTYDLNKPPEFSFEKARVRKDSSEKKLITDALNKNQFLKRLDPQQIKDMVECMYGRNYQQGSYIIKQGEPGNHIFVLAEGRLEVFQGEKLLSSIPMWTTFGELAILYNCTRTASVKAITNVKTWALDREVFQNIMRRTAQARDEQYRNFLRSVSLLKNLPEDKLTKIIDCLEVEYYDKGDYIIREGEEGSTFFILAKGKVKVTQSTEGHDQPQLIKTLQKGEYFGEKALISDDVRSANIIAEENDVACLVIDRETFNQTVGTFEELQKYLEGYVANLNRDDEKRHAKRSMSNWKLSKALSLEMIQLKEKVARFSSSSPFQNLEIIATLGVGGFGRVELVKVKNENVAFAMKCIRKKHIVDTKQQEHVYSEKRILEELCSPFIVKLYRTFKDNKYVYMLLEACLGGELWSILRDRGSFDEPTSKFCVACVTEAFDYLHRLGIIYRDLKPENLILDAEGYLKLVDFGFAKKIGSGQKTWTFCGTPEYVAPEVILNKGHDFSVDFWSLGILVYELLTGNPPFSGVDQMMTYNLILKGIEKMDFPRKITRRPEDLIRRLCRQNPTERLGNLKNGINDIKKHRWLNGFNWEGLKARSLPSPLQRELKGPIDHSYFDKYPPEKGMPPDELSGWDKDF

[17] = biological target: T6, cGMP-dependent protein kinase 2 (Homo sapiens); settings: at 1 µM
[18] = biological target: T7, cAMP-dependent protein kinase catalytic subunit PRKX (Homo sapiens) (UniProt P51817); settings: at 0.1 µM
T7 sequence (whole entry): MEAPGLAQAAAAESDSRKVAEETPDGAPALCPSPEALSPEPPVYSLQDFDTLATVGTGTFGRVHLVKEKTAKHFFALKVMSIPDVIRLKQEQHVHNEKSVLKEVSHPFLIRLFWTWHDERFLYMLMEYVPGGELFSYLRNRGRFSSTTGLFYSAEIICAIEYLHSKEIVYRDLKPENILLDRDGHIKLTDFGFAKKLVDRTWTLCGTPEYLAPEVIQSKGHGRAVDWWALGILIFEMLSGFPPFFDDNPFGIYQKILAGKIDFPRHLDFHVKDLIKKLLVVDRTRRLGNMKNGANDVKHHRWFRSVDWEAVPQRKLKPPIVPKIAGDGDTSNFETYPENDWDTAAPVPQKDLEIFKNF

[19] = biological target: T7, cAMP-dependent protein kinase catalytic subunit PRKX (Homo sapiens); settings: at 1 µM
[20] = biological target: Rho-associated protein kinase 1 (Homo sapiens) (UniProt Q13464); settings: at 0.1 µM;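 also: values are mean percent inhibition of ROCK1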
Chain of Rho-associated protein kinase 1 (Homo sapiens) (Q13464 2-1354 limits assumed): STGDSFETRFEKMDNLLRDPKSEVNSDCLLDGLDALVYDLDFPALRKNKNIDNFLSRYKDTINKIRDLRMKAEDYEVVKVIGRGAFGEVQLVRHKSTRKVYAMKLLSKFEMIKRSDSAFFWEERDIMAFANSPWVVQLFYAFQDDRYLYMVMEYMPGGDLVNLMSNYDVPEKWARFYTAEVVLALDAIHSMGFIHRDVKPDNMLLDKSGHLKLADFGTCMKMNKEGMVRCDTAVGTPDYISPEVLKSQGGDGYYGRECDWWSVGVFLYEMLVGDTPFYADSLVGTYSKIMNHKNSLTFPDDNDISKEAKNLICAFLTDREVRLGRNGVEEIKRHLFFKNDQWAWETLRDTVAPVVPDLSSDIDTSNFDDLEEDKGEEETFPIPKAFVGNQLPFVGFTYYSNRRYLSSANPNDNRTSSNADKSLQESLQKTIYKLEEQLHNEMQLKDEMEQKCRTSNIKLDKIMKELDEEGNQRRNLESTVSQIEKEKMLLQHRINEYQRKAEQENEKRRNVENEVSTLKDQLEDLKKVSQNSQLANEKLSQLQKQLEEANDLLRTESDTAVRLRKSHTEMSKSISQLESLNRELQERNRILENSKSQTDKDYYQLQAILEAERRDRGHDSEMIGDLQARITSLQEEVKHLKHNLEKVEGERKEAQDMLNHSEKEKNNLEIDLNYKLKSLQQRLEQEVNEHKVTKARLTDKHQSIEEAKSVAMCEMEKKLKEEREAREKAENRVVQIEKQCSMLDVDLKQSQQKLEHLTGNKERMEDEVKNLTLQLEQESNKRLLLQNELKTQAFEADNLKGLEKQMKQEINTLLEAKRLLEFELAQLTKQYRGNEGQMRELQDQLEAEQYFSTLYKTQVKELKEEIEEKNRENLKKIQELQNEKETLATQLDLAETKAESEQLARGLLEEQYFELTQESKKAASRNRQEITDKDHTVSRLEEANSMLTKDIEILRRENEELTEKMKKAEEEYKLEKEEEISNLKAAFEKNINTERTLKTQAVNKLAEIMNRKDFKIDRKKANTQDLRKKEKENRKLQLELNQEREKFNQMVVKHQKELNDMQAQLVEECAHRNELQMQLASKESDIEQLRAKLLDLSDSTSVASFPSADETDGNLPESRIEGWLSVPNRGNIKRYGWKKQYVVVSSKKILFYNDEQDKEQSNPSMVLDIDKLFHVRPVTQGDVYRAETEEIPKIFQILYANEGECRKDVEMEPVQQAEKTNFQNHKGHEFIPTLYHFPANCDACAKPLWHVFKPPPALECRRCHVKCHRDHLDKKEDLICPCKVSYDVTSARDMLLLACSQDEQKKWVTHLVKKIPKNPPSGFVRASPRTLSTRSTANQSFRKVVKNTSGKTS

Chain of Protein kinase C beta type (Homo sapiens) (P05771 2-671 limits assumed): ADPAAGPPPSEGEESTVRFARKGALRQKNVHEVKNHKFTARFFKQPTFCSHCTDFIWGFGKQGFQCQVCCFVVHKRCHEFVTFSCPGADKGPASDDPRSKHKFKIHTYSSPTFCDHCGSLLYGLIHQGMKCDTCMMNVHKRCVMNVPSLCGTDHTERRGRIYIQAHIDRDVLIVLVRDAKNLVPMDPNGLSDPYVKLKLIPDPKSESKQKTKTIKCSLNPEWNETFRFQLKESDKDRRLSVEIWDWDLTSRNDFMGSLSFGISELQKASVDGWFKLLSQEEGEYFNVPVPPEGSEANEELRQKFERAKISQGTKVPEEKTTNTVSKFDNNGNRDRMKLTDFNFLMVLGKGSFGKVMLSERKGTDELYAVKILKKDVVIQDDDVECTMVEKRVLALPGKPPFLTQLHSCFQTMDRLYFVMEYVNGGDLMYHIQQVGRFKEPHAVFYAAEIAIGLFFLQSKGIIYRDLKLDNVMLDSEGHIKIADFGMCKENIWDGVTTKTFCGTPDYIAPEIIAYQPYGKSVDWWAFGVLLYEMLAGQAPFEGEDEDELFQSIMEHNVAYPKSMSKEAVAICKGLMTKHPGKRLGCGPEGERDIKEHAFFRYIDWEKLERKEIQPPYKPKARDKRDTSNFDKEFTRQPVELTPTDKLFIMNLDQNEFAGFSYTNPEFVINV
Chain of Protein kinase C theta type (Homo sapiens) (Q04759 whole entry, looked up): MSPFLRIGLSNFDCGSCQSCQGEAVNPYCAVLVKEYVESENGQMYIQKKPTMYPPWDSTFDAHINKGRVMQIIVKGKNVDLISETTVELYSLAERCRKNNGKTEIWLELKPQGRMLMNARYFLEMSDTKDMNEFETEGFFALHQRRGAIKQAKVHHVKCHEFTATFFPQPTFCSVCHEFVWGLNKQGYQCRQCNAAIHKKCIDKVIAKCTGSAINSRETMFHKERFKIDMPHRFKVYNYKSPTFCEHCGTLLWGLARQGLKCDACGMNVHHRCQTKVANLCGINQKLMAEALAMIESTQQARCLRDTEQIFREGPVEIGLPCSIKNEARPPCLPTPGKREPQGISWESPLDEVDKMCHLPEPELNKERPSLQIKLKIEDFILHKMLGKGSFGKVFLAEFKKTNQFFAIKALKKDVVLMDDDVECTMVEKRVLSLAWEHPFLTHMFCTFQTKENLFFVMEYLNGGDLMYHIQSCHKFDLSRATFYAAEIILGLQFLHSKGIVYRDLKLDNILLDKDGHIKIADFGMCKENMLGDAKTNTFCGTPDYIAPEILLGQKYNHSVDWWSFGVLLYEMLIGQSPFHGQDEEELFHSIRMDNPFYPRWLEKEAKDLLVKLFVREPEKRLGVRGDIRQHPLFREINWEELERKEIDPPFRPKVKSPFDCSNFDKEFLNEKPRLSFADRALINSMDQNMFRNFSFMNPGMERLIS

Row | SMILES | inhibition [1] [%] | inhibition [2] [%] | inhibition [3] [%] | inhibition [4] [%] | inhibition [5] [%] | inhibition [6] [%] | inhibition [7] [%] | inhibition [8] [%] | inhibition [9] [%] | inhibition [10] [%] | inhibition [11] [%] | inhibition [12] [%] | inhibition [13] [%] | inhibition [14] [%] | inhibition [15] [%] | inhibition [16] [%] | inhibition [17] [%] | inhibition [18] [%] | inhibition [19] [%] | inhibition [20] [%]
1 | O=C(Nc1n[nH]c2nc(-c3ccc(O)cc3)c(Br)cc12)C1CC1 | 48.1 | 5.33 | 19.2 | 7.68 | 33.2 | 19 | 57.6 | 4.47 | 7.7 | 6.19 | 5.92 | 5.64 | 6.49 | 3.5 | 6.22 | 5.14 | 27.8 | 3.04 | 4.28 | 0.72
2 | CN(C)CCOc1ccc(-c2cc(-c3ccc4c(c3)CCC4=NO)c(-c3ccncc3)o2)cc1 | 0.02 | -1.87 | -1.84 | -1.06 | -0.42 | -0.72 | 2.28 | -0.39 | 0.79 | 0.89 | 1.9 | -0.84 | 0.31 | -1.48 | 3.68 | -0.1 | 11.2 | -0.21 | -1.72 | -1.57
3 | Fc1ccc(-c2ncn(C3CCNCC3)c2-c2ccnc(Oc3ccc4c(c3)OCO4)n2)cc1 | 6.16 | 4.45 | 4.29 | 3.38 | 3.39 | 1.38 | 5.69 | 4.85 | 12.4 | 5.35 | 9.53 | 5.01 | 9.26 | 2.62 | 2.47 | 3.43 | 2.62 | 1.9 | 2.4 | 2.94
